The subject of experiment [1] is PRMT1 (protein arginine N-methyltransferase 1). Put plainly: PRMT1 binders on small-molecule microarrays, primary screen, biochemical, small-molecule microarray, 635 nm fluorescence (AID 1088).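 Also: binding of Prmt1 protein to compounds spotted on small-molecule microarray slides.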 As to conditions: small-molecule microarray binding, higher = more signal.
Experiment [2] can be described thus: yeast growth modulation, basal conditions, primary screen, YJM789 clinical isolate, OD600, 24 h (AID 1089).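 Also: growth of clinical yeast isolate S. cerevisiae YJM 789 seeded 1000 cells per well; test concentration not given here.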 As to conditions: S. cerevisiae YJM789 growth, higher = more signal, called active from +8 up or from −8 down.
The nature of experiment [3]: fission yeast growth modulation, primary screen, strain 972, OD600, 24 h, no modulator (AID 1090).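 Also: basal condition with compound alone and no growth modifier present; test concentration not given here.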 The settings on record: S. pombe 972 growth, higher = more signal, called active from +8 up or from −8 down.
The nature of experiment [4]: S. cerevisiae growth modulation with rapamycin, primary screen, strain BY4716, OD600, 96 h (AID 1091). Also: test concentration not given here. The settings on record: higher = more signal, called active from +8 up or from −8 down.
The target in experiment [5] is Torsin-1A-interacting protein 2 (Homo sapiens) (UniProt Q8NFQ8). Briefly: LULL1 binders on small-molecule microarray, primary screen, cell lysate, human LULL1 lysate, 635/667 nm fluorescence (AID 1092).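 Also: probe is lysate of COS7 cells overexpressing human LULL1; score merges per-feature 667 nm fluorescence with signal-to-noise.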 As to conditions: hLULL1 lysate binding, 635 nm fluorescence, higher = more signal.
Experiment [6] is described as follows: E. coli growth modulation, two-sided OD650, primary screen, E. coli filamentation project, strain DRC41, 24 h (AID 1093).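 Also: MC1000 strain lacking acrAB efflux and sulA so SOS filamentation is blocked; test concentration not given here.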 As to conditions: OD650, 24 h, higher = more signal, called active from +8 up or from −8 down.
Experiment [7] in a line: small-molecule microarray binders of probe aLefty2, primary screen, biochemical, biotinylated probe, 635/667 nm fluorescence (AID 1094).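 Also: score merges spot fluorescence near 667 nm with spot signal-to-noise ratio.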 As to conditions: higher = more signal.
For experiment [8], the system named is Noggin (protein binding on small-molecule microarray). Briefly: Noggin binders on small-molecule microarray, primary screen, biochemical, 635/667 nm fluorescence (AID 1095).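 Also: score merges 667 nm feature fluorescence with signal to noise over triplicate slides.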 As to conditions: 635 nm fluorescence, higher = more signal.
Experiment [9] deals with Neurogenic locus notch homolog protein 3 (Homo sapiens) (UniProt Q9UM47). Briefly: NOTCH3 binders on small-molecule microarray, primary screen, biochemical, 635/667 nm fluorescence (AID 1096). The settings on record: NOTCH3 binding, 635 nm fluorescence, higher = more signal.
The nature of experiment [10]: small-molecule microarray binders of probe aEGFR, primary screen, biochemical, biotinylated probe, 635/667 nm fluorescence (AID 1097).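 Also: probe is a biotinylated anti-EGFR antibody binding compounds printed on slides; score combines fluorescence near 667 nm and signal to noise of each spot.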 As to conditions: higher = more signal.
Experiment [11] concerns Plasmodium falciparum Sir2 (PF13_0152, Sir2A). Briefly: pfSir2 binders on small-molecule microarrays, primary screen, biochemical, small-molecule microarray, 635 nm fluorescence (AID 1098).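 Also: score merges spot fluorescence intensity with its signal-to-noise ratio.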 The settings on record: small-molecule microarray binding, fluorescence 635 nm; higher = more signal.
Experiment [12] can be described thus: small-molecule microarray binders of probe aDKK1, primary screen, biochemical, biotinylated probe, 635/667 nm fluorescence (AID 1099).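 Also: score merges 667nm spot fluorescence with signal to noise across triplicate slides; reference of the scale not given here.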 As to conditions: higher = more signal.
The nature of experiment [13]: small-molecule microarray binders of probe aCHRDL2, primary screen, biochemical, biotinylated probe, 635/667 nm fluorescence (AID 1100). The settings on record: higher = more signal.
Experiment [14] in a line: splicing luciferase reporter signal modulators, primary screen, spliceosome inhibition project, cell-based, HEK293, splice +/- reporter (AID 1101).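 Also: HEK293 cells carrying a splicing-competent luciferase reporter gene; test concentration not given here.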 As to conditions: luminescence, 24 h, higher = more signal, called active from +8 up or from −8 down.
The target in experiment [15] is Fibroblast growth factor 10 (Homo sapiens) (UniProt O15520). Put plainly: FGF10 binders on small-molecule microarrays, primary screen, biochemical, small-molecule microarray, 635 nm fluorescence (AID 1102). The settings on record: FGF10 binding, fluorescence 635 nm, higher = more signal.
Experiment [16] relates to glycogen synthase kinase-3 (GSK3A per assay name; protocol says GSK3B). Put plainly: GSK3 binders on small-molecule microarrays, primary screen, biochemical, small-molecule microarray, 635 nm fluorescence, GSK3A (AID 1103). Also: the record names both GSK3A and GSK3B. The settings on record: small-molecule microarray binding, fluorescence 635 nm; higher = more signal.
In experiment [17] the target is Epidermal growth factor receptor (Homo sapiens) (UniProt P00533). Briefly: EGFR binders on small-molecule microarrays, primary screen, biochemical, small-molecule microarray, 635 nm fluorescence (AID 1104).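 Also: score merges 667 nm emission intensity with spot signal to noise over triplicate slides.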 As to conditions: EGFR binding, higher = more signal.
The target of experiment [18] is Follistatin-related protein 3 (Homo sapiens) (UniProt O95633). Put plainly: FSTL3 binders on small-molecule microarrays, primary screen, biochemical, small-molecule microarray, 635 nm fluorescence (AID 1105).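 Also: score merges emission near 667 nm and signal to noise per printed spot across three slides.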 As to conditions: FSTL3 binding, higher = more signal.
Experiment [19] concerns the target Dickkopf-related protein 1 (Homo sapiens) (UniProt O94907). Briefly: DKK1 binders on small-molecule microarrays, primary screen, biochemical, small-molecule microarray, 635 nm fluorescence scan (AID 1106).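 Also: score merges emission near 667 nm with signal to noise over three replicate slides.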 As to conditions: DKK1 binding, higher = more signal.
Experiment [20] relates to Inhibin beta A chain (activin A). Briefly: INHBA (activin A) binders on microarrays, primary screen, biochemical, small-molecule microarray, 635 nm fluorescence scan (AID 1107).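 Also: mouse activin A protein probed at 4.33 µg/mL on printed slides; score merges bound-protein fluorescence near 667 nm with spot signal-to-noise.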 The settings on record: small-molecule microarray binding, higher = more signal.

The results in this text go back to PubChem BioAssay.

Calls of active or inactive are those of the source.

Chain of Neurogenic locus notch homolog protein 3 (Homo sapiens) (Q9UM47 whole entry, looked up): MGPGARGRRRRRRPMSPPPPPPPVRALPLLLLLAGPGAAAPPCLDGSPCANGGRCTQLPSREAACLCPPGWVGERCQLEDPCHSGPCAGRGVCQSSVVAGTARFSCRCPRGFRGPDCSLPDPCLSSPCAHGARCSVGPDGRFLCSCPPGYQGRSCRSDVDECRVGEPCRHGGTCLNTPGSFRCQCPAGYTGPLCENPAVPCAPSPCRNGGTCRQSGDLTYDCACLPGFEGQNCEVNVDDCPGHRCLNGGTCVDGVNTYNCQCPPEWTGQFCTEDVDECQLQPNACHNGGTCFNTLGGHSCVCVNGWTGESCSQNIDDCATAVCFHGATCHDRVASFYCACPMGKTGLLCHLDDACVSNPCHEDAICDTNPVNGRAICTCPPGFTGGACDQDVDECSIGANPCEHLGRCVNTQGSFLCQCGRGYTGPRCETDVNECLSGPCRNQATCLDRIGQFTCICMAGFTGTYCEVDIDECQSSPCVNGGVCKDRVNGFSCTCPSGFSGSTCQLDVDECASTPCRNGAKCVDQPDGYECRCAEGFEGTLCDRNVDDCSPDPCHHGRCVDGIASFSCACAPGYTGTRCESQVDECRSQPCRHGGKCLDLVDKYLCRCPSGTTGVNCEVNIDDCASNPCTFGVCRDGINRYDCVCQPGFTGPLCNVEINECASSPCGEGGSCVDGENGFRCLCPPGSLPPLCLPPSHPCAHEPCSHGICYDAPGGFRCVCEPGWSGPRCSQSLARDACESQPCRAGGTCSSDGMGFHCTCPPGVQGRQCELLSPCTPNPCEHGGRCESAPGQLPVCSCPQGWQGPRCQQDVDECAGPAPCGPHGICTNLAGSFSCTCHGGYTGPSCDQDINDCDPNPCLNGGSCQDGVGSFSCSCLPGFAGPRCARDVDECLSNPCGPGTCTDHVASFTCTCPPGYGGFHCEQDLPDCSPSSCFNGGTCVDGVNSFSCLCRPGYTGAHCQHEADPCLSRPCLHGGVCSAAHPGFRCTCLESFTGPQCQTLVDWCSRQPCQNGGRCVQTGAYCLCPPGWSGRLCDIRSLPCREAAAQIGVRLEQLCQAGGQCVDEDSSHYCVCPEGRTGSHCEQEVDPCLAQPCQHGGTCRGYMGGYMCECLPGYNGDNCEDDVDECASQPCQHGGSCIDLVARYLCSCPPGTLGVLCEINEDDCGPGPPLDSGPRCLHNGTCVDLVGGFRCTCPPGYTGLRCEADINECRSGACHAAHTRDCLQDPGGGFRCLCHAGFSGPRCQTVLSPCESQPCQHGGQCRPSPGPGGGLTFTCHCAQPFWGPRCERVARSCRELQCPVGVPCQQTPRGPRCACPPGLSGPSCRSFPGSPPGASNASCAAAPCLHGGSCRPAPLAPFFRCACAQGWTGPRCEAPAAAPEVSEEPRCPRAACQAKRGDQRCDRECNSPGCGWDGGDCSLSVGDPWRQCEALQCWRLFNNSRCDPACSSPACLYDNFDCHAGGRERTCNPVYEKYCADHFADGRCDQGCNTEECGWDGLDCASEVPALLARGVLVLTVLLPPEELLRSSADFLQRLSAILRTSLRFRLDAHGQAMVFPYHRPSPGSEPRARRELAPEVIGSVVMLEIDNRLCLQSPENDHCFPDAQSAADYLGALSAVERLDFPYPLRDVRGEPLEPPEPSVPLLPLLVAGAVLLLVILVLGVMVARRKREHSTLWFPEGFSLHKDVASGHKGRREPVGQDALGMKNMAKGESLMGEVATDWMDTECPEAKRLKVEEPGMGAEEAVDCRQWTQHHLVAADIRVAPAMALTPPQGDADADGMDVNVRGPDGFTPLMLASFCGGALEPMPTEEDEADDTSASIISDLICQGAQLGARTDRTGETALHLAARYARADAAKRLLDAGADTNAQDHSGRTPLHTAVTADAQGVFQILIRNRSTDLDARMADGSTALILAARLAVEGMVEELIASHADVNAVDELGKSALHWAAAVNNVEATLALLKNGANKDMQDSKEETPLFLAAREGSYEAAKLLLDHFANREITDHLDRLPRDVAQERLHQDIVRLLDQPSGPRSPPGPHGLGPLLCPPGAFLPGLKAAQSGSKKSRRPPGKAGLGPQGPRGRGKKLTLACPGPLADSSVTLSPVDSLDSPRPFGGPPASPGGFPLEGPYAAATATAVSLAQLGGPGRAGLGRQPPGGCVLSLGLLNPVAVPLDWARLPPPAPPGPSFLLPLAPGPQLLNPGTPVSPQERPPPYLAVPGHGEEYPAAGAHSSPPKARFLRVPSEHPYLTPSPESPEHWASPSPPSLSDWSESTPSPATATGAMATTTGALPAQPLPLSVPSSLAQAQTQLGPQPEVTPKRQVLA
Chain of Fibroblast growth factor 10 (Homo sapiens) (O15520 whole entry, looked up): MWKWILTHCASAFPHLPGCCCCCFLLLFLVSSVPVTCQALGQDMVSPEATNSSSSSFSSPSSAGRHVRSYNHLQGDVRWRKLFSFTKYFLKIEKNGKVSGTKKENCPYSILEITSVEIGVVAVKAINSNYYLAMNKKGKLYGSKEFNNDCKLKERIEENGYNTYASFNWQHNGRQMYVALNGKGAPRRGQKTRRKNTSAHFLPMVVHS
Chain of Dickkopf-related protein 1 (Homo sapiens) (O94907 whole entry, looked up): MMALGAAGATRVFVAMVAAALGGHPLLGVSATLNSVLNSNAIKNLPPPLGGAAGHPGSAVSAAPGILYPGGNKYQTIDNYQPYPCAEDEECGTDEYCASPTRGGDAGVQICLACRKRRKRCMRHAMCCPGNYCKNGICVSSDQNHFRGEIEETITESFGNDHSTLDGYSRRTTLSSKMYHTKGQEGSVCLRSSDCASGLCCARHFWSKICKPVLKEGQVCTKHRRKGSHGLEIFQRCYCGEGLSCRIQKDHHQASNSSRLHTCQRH
Chain of Torsin-1A-interacting protein 2 (Homo sapiens) (Q8NFQ8 whole entry, looked up): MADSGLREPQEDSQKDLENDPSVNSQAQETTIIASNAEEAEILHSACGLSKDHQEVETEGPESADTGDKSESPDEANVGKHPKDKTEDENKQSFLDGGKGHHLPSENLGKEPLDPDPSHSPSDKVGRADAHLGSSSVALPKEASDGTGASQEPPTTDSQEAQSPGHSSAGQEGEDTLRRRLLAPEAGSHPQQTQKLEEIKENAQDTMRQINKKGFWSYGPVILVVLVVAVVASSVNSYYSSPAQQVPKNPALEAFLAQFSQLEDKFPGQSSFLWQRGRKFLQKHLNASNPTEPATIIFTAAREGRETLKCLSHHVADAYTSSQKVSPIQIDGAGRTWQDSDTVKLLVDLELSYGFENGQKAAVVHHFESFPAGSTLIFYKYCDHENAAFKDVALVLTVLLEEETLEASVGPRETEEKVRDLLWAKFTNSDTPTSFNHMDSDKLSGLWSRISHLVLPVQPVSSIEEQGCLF
Chain of Follistatin-related protein 3 (Homo sapiens) (O95633 whole entry, looked up): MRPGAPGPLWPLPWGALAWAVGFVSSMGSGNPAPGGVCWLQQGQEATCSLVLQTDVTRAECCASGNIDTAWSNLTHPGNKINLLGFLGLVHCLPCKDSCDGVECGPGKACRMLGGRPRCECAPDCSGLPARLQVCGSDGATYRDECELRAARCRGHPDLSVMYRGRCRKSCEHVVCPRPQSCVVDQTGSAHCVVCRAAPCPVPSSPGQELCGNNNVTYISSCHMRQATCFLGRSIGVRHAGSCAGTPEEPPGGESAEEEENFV
Chain of Epidermal growth factor receptor (Homo sapiens) (P00533 whole entry, looked up): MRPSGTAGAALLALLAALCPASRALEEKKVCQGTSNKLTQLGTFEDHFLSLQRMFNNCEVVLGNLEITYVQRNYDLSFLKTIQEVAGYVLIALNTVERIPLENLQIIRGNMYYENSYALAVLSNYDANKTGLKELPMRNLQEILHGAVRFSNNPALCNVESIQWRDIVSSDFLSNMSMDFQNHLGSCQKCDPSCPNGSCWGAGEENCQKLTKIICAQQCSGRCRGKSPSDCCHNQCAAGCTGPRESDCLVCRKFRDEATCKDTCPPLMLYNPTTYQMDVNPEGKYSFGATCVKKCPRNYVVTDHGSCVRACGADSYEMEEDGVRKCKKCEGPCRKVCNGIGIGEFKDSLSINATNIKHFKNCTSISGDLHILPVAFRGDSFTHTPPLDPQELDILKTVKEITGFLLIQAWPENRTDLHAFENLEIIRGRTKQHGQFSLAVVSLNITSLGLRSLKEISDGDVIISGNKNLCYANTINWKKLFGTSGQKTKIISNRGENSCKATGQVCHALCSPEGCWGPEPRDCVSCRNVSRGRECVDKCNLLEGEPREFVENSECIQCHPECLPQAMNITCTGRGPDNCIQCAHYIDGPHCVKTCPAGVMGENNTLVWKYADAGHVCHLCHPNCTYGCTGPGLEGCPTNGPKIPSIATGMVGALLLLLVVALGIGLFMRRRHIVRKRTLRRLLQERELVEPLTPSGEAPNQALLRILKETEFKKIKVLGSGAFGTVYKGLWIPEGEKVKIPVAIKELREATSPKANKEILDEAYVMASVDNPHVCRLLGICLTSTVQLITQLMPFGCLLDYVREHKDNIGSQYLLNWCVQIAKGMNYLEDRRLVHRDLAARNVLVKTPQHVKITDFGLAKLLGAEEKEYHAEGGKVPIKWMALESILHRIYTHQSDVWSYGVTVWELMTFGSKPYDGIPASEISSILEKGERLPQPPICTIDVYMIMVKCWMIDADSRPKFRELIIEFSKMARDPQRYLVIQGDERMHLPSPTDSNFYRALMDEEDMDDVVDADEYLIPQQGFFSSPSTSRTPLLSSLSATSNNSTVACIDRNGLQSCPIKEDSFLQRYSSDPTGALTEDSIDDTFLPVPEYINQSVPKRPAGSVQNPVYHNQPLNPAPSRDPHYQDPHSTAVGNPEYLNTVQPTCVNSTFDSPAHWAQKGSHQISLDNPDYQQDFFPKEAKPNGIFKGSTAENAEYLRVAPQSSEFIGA

Turning to `CCCNC(=O)[C@@]1(c2ccc([N+](=O)[O-])cc2)CC(=O)N(CC23CC4CC(CC(C4)C2)C3)[C@@H]1c1ccc(CO)cc1I`, the composite z-score was determined as 1.14 in [1]; 1.53 in [5]; 0.0962 in experiment [7]; 0.367 in [8]; 0.243 in experiment [9]; 0.141 in experiment [10]. Besides, the composite z-score in [11] was 0.441; in experiment [12], 0.563; in experiment [13], 0.195; in experiment [15] it was 0.193; in experiment [16] it was 0.588; in [17], 0.27. Besides, the composite z-score in experiment [18] is 0.236; in experiment [19] it was 0.0305; in experiment [20], 0.655. For the same molecule, the z-score was 0.804 (inactive) in experiment [2]; 1 (inactive) in experiment [3]; 5.52 (inactive) in experiment [4]; 0.136 (inactive) in experiment [6]; 1.58 (inactive) in experiment [14].
For `O=C1C[C@@](C(=O)O)(c2ccc([N+](=O)[O-])cc2)[C@@H](c2ccc(CO)cc2I)N1CC12CC3CC(CC(C3)C1)C2`, the composite z-score in [1] was 1.47; in experiment [5] it was 2.79; in [7], -0.0096; in [8], 0.0251; in experiment [9], 1.06; in experiment [10] it was -0.0056. For the same molecule, the composite z-score in [11] was 0.816; in experiment [12], 1.23; in [13], 1.13; in experiment [15] it was 0.248; in experiment [16] it was 0.48; in experiment [17] it was 0.12. Also, the composite z-score in experiment [18] is 0.206; in [19], -1.1; in experiment [20], 0.723. Moreover, the z-score was -0.12 (inactive) in experiment [2]; -3.03 (inactive) in experiment [3]; 5.6 (inactive) in experiment [4]; 0.177 (inactive) in experiment [6]; -0.0388 (inactive) in experiment [14].
As for `C#C[C@H]1Oc2ccccc2S(=O)(=O)N2CCC[C@@H]12`, the composite z-score is -0.513 in [1]; -0.607 in experiment [5]; -0.0804 in experiment [7]; 0.636 in experiment [8]; -0.226 in experiment [9]; -0.0564 in experiment [10]. Further, the composite z-score was 0.578 in experiment [11]; -0.215 in experiment [12]; -0.0688 in [13]; -0.0502 in experiment [15]; 0.0695 in experiment [16]; 0.354 in experiment [17]. Moreover, the results for the composite z-score in experiment [18], in experiment [19] and in experiment [20] were 0.712, 1.29 and 1.74, respectively. Also, the z-score in experiment [2] was -0.346 (inactive); in experiment [3], -0.133 (inactive); in experiment [4], -1.55 (inactive); in [6], -0.738 (inactive); in experiment [14], 0.724 (inactive).
As to `CC(C)OC(=O)C1=CCC(c2cccc(Cl)c2)O1` (stereo not given), the composite z-score in experiment [1] is 0.559; in experiment [5], 3.3; in experiment [7] it was -0.245; in [8], -0.523; in experiment [9], -0.129; in experiment [10], -0.306. Moreover, the composite z-score is 1.58 in experiment [11]; -0.306 in experiment [12]; 0.461 in experiment [13]; -1.34 in [15]; -0.33 in [16]; -1.71 in experiment [17]. Also, the composite z-score is -0.715 in [18], -2.24 in experiment [19] and -1.41 in experiment [20]. Besides, the z-score was -3.2 (inactive) in [2]; -5.63 (inactive) in experiment [3]; -1.11 (inactive) in [4]; 1.09 (inactive) in experiment [6]; -2.49 (inactive) in [14].
Take `CCCC[C@@H]1C[C@H]1[C@@H](NC(=O)c1ccccc1)c1ccccc1`: the composite z-score in [1] is -0.352; in [5], 0.981; in experiment [7], 0.302; in [8], 0.226; in experiment [9], 0.571; in experiment [10], 0.104. Moreover, the composite z-score in [11] was -0.563; in [12], 0.599; in experiment [13] it was 0.781; in experiment [15] it was -0.232; in [16], -0.949; in [17] it was -0.151. For the same molecule, the composite z-score in [18] is 0.227; in [19], -0.256; in [20] it was 0.582. Moreover, the z-score was 0.588 (inactive) in experiment [2]; 1.02 (inactive) in experiment [3]; 1.54 (inactive) in experiment [4]; -0.404 (inactive) in experiment [6]; 0.308 (inactive) in experiment [14].
